Measurements reported in PubChem BioAssay (NCI).
The panel holds about 83,000 compounds, 20% with a hit somewhere; the sample as a whole holds those more often.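 96-well plates, one dose, 48 hours. Percent growth reported; active if below 10.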 Unmarked numbers belong to inactive results. Active and inactive are the calls of the source.

Key:
Experiment in all cases: NCI-60 one-dose screen, 48 h (100 = growth as untreated, 0 = no growth, -100 = all killed)
Conditions in all cases: 10 µM unless noted
DU-145 prostate = test system: DU-145 prostate
K-562 leukemia = test system: K-562 leukemia
MALME-3M melanoma = test system: MALME-3M melanoma
MDA-MB-231 breast = test system: MDA-MB-231 breast
RXF 393 renal = test system: RXF 393 renal
SF-268 CNS = test system: SF-268 CNS
SF-295 CNS = test system: SF-295 CNS
SF-539 CNS = test system: SF-539 CNS
UACC-257 melanoma = test system: UACC-257 melanoma
M14 melanoma = test system: M14 melanoma
HCT-15 colon = test system: HCT-15 colon
HT29 colon = test system: HT29 colon
SNB-75 CNS = test system: SNB-75 CNS
SNB-19 CNS = test system: SNB-19 CNS
U251 CNS = test system: U251 CNS
PC-3 prostate = test system: PC-3 prostate
SK-MEL-5 melanoma = test system: SK-MEL-5 melanoma
UACC-62 melanoma = test system: UACC-62 melanoma
LOX IMVI melanoma = test system: LOX IMVI melanoma
SK-MEL-28 melanoma = test system: SK-MEL-28 melanoma

| Structure (SMILES) | growth (DU-145 prostate) [%] | growth (K-562 leukemia) | growth (MALME-3M melanoma) | growth (MDA-MB-231 breast) | growth (RXF 393 renal) | growth (SF-268 CNS) [%] | growth (SF-295 CNS) | growth (SF-539 CNS) | growth (UACC-257 melanoma) | growth (M14 melanoma) [%] | growth (HCT-15 colon) | growth (HT29 colon) [%] | growth (SNB-75 CNS) | growth (SNB-19 CNS) [%] | growth (U251 CNS) | growth (PC-3 prostate) | growth (SK-MEL-5 melanoma) | growth (UACC-62 melanoma) | growth (LOX IMVI melanoma) | growth (SK-MEL-28 melanoma) [%] |
| --- | --- | --- | --- | --- | --- | --- | --- | --- | --- | --- | --- | --- | --- | --- | --- | --- | --- | --- | --- | --- |
| CNc1ccc(NC)c2c1C(=O)c1ccccc1C2=O | 92.6 | 96% | 120% | 77.2% | 75% | 76.4 | 65.9% | 56% | 85.2% | 113 | 77.1% | 98.7 | 52.3% | 85.5 | 87% | 84% | 93.6% | 87.9% | 84.9% | 102 |
| Cc1ccc(/C=C2\C(=O)N(C)c3ccc(S(=O)(=O)Nc4ccc(C(C)(C)C)cc4)cc32)s1 | 38.9 | 66.7% | 42.5% | 21.2% | 42.1% | 26.7 | 42.6% | 19.4% | 76% | 67 | 68% | 64.9 | -18.3% (active) | 58.3 | 20.5% | 52.9% | 82.3% | 60.7% | 28.2% | 69.1 |
| COc1cc2c(cc1-c1c(C)noc1C)ncc1nc(C3CCCCC3)n(C3CCC(OC(F)F)CC3)c12 (stereo not given) | 63 | 20.1% | 41.7% | 35.9% | 36.5% | 57 | 33.9% | 47% | 40.3% | 39.6 | 25.3% | 19.9 | 23.3% | 55.8 | 25.1% | 16.8% | 9.79% (active) | 22.3% | 17.8% | 46.6 |
| Cc1ccc(-c2cc3c(cc2O)C2CCCCC2(N2CCOCC2)O3)cc1 (stereo not given) | 106 | 89.1% | 101% | 114% | 90.6% | 97.2 | 103% | 105% | 102% | 92.5 | 101% | 105 | 75.4% | 98.7 | 98.6% | 75.3% | 99.1% | 71.2% | 87.1% | 111 |
| Cc1cccc(-c2nc(N(C)c3ccc4ncsc4c3)c3ccccc3n2)n1 | 94.1 | 21.6% | 79.5% | 63.6% | 84.3% | 94.1 | 77% | 92.1% | 76.1% | 54.1 | 51.5% | 50.1 | 94% | 77.1 | 82.2% | 45.5% | 22.4% | 50.4% | 77.5% | 72 |
| O=C(Nc1ccc(Cl)cc1)Nc1ccc(Cl)c(C(F)(F)F)c1 | 20.2 | -10.2% (active) | -30.7% (active) | -4.47% (active) | 33.6% | 21.3 | -28.2% (active) | 4.38% (active) | 2.84% (active) | 11.8 | 8.11% (active) | 18.9 | 41.3% | 13 | 4.41% (active) | -8.98% (active) | -13.3% (active) | 23.9% | 3.49% (active) | 19.1 |
| Cn1cc2c(c1)-c1nc(Nc3ccccc3)ncc1CC2 | 56.5 | 85.2% | 95.3% | 67.4% | 62.4% | 72.2 | 84.3% | 65.6% | 89.7% | 55 | 45.9% | 79.9 | 75.7% | 69.4 | 59.7% | 58.5% | 73.2% | 51.1% | 49.6% | 99.9 |
| Cc1cc(Cl)ccc1Nc1nc(C(F)(F)F)ccc1C(=O)N/N=C/c1ccc(N(C)C)cc1 | 40.3 | 18.9% | 22.1% | 22% | -4.86% (active) | 31.8 | -7.53% (active) | 41.4% | 30% | 33.9 | 15.9% | 32.5 | 65.1% | 42 | 16.2% | 30.3% | 12.9% | 9.47% (active) | 27% | 45.2 |
